Experimental data: PubChem BioAssay AID1159580 (chemical genetic matrix, 2015)
Where “and” joins values, the source holds several entries; their conditions need not be identical. Equal values may be shown once. In all, about 5,500 compounds went through this assay and about 2,000 (36%) were called active. Inconclusive results (about 18%) are left out. No stated cut-off is given here; in the data, active means normalized growth mostly below about 0.91 (no sharp cut-off); inconclusive means no clear call, values can overlap the other calls; inactive means mostly above about 0.92. This is one part of the list.

Assay: chemical genetic growth profiling, strain panel (AID 1159580);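 further: tested at 20 µM; growth read once vehicle control cultures reached saturation at 30 °C; 1 = growth at the plate median or of vehicle wells; lower values mean less growth of the strain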
Details: growth OD

Measured: normalized growth

O=C1CCC(N2C(=O)c3ccccc3C2=O)C(=O)N1 (stereo unspecified)
inactive: S. cerevisiae deletion strains, locus YJR075W, strain HOC1, active compounds read low 0.972 and 1.02 | S. cerevisiae deletion strains, locus YKL009W, strain mrt4, active compounds read low 1.03 | S. cerevisiae deletion strains, locus YKL068W, active compounds read low 0.997 | S. cerevisiae deletion strains, locus YKL085W, strain MDH1 (second series), active compounds read low 1.03 | S. cerevisiae deletion strains, locus YKL085W, strain MDH1, active compounds read low 1.03 | S. cerevisiae deletion strains, locus YKL160W, strain elf1, active compounds read low 1 | S. cerevisiae deletion strains, locus YKL190W, strain CNB1, active compounds read low 1.02 | S. cerevisiae deletion strains, locus YKR001C, strain vps1, active compounds read low 0.969 | S. cerevisiae deletion strains, locus YKR026C, strain gcn3, active compounds read low 1.02 | S. cerevisiae deletion strains, locus YKR091W, strain srl3, active compounds read low 1.02 | S. cerevisiae deletion strains, locus YLL001W, strain dnm1, active compounds read low 1.04 | S. cerevisiae deletion strains, locus YLL026W, active compounds read low 1.01 | S. cerevisiae deletion strains, locus YLL041C, strain sdh2, active compounds read low 1.03 | S. cerevisiae deletion strains, locus YLR027C, strain aat2, active compounds read low 1 | S. cerevisiae deletion strains, locus YLR039C, strain RIC1, active compounds read low 1.03 | S. cerevisiae deletion strains, locus YLR058C, strain SHM2, active compounds read low 1.01 | S. cerevisiae deletion strains, locus YLR102C, strain apc9, active compounds read low 0.991 | S. cerevisiae deletion strains, locus YLR113W, strain HOG1, active compounds read low 0.971 | S. cerevisiae deletion strains, locus YLR221C, strain rsa3, active compounds read low 1.03 | S. cerevisiae deletion strains, locus YLR258W, strain gsy2, active compounds read low 1.02 | S. cerevisiae deletion strains, locus YLR262C, strain YPT6 (second series), active compounds read low 1.02 | S. cerevisiae deletion strains, locus YLR262C, strain YPT6, active compounds read low 1.05 | S. cerevisiae deletion strains, locus YLR268W, strain sec22, active compounds read low 0.985 | S. cerevisiae deletion strains, locus YLR320W, strain mms22, active compounds read low 1.03 | S. cerevisiae deletion strains, locus YLR330W, strain CHS5, active compounds read low 1 | S. cerevisiae deletion strains, locus YLR342W, strain FKS1 (second series), active compounds read low 0.991 | S. cerevisiae deletion strains, locus YLR342W, strain FKS1, active compounds read low 1.01 | S. cerevisiae deletion strains, locus YLR357W, strain rsc2, active compounds read low 0.997 | S. cerevisiae deletion strains, locus YLR370C, strain arc18, active compounds read low 1.03 | S. cerevisiae deletion strains, locus YLR371W, strain rom2, active compounds read low 0.983 | S. cerevisiae deletion strains, locus YLR384C, strain iki3, active compounds read low 1.03 | S. cerevisiae deletion strains, locus YLR418C, strain cdc73, active compounds read low 0.977 | S. cerevisiae deletion strains, locus YML016C, strain PPZ1, active compounds read low 1.01 | S. cerevisiae deletion strains, locus YML032C, strain rad52, active compounds read low 0.979 | S. cerevisiae deletion strains, locus YML120C, strain ndi1, active compounds read low 1.04 | S. cerevisiae deletion strains, locus YML124C, strain tub3, active compounds read low 0.988 | S. cerevisiae deletion strains, locus YMR058W, strain fet3, active compounds read low 1.02 | S. cerevisiae deletion strains, locus YMR078C, strain ctf18, active compounds read low 0.998 | S. cerevisiae deletion strains, locus YMR125W, strain sto1, active compounds read low 1.01 | S. cerevisiae deletion strains, locus YMR129W, active compounds read low 1.02 | S. cerevisiae deletion strains, locus YMR205C, strain PFK2, active compounds read low 1.01 | S. cerevisiae deletion strains, locus YMR223W, strain ubp8, active compounds read low 0.981 | S. cerevisiae deletion strains, locus YMR231W, strain pep5, active compounds read low 1.01 | S. cerevisiae deletion strains, locus YMR263W, strain SAP30, active compounds read low 1.02 and 1 | S. cerevisiae deletion strains, locus YMR307W, strain GAS1, active compounds read low 1.01 and 0.996 | S. cerevisiae deletion strains, locus YNL067W, strain RPL9B, active compounds read low 1.02 | S. cerevisiae deletion strains, locus YNL071W, strain lat1, active compounds read low 1.03 | S. cerevisiae deletion strains, locus YNL128W, strain TEP1, active compounds read low 1.02 | S. cerevisiae deletion strains, locus YNL153C, strain GIM3, active compounds read low 1.02 | S. cerevisiae deletion strains, locus YNL175C, strain NOP13, active compounds read low 0.997 | S. cerevisiae deletion strains, locus YNL183C, strain NPR1, active compounds read low 0.927 | S. cerevisiae deletion strains, locus YNL197C, strain WHI3, active compounds read low 0.986 | S. cerevisiae deletion strains, locus YNL209W, strain ssb2, active compounds read low 1.02 | S. cerevisiae deletion strains, locus YNL224C, strain SQS1, active compounds read low 0.991 | S. cerevisiae deletion strains, locus YNL233W, strain BNI4, active compounds read low 1.02 | S. cerevisiae deletion strains, locus YNL248C, strain rpa49, active compounds read low 0.957 | S. cerevisiae deletion strains, locus YNL250W, strain rad50, active compounds read low 1 | S. cerevisiae deletion strains, locus YNL271C, strain bni1, active compounds read low 0.986 | S. cerevisiae deletion strains, locus YNL298W, strain CLA4, active compounds read low 1 | S. cerevisiae deletion strains, locus YNL307C, strain MCK1, active compounds read low 0.987 | S. cerevisiae deletion strains, locus YNL322C, strain KRE1 (second series), active compounds read low 1.02 | S. cerevisiae deletion strains, locus YNL322C, strain KRE1, active compounds read low 1.01 | S. cerevisiae deletion strains, locus YNR049C, strain mso1, active compounds read low 1.01 | S. cerevisiae deletion strains, locus YNR052C, strain pop2, active compounds read low 0.991 | S. cerevisiae deletion strains, locus YOL006C, strain TOP1, active compounds read low 1.01 | S. cerevisiae deletion strains, locus YOL012C, strain htz1 0.819 | S. cerevisiae deletion strains, locus YOL147C, strain pex11, active compounds read low 0.989 | S. cerevisiae deletion strains, locus YOR001W, strain rrp6, active compounds read low 1.01 | S. cerevisiae deletion strains, locus YOR061W, strain CKA2, active compounds read low 1.02 | S. cerevisiae deletion strains, locus YOR069W, strain VPS5, active compounds read low 1.01 | S. cerevisiae deletion strains, locus YOR070C, strain gyp1, active compounds read low 1.02 | S. cerevisiae deletion strains, locus YOR080W, strain dia2, active compounds read low 1.02 | S. cerevisiae deletion strains, locus YOR083W, strain WHI5 (second series), active compounds read low 1.01 | S. cerevisiae deletion strains, locus YOR083W, strain WHI5, active compounds read low 1.01 | S. cerevisiae deletion strains, locus YOR106W, strain vam3, active compounds read low 1.01 | S. cerevisiae deletion strains, locus YOR136W, strain idh2, active compounds read low 0.981 | S. cerevisiae deletion strains, locus YOR144C, strain elg1, active compounds read low 0.998 | S. cerevisiae deletion strains, locus YOR184W, strain ser1, active compounds read low 0.981 | S. cerevisiae deletion strains, locus YOR231W, strain MKK1, active compounds read low 0.976 | S. cerevisiae deletion strains, locus YOR265W, strain rbl2, active compounds read low 1.01 | S. cerevisiae deletion strains, locus YOR270C, strain vph1, active compounds read low 1.04 | S. cerevisiae deletion strains, locus YOR290C, strain snf2, active compounds read low 1.01 | S. cerevisiae deletion strains, locus YOR316C, strain cot1, active compounds read low 0.997 | S. cerevisiae deletion strains, locus YPL051W, strain arl3, active compounds read low 1 | S. cerevisiae deletion strains, locus YPL055C, strain LGE1, active compounds read low 1.05 | S. cerevisiae deletion strains, locus YPL078C, strain atp4, active compounds read low 1.01 | S. cerevisiae deletion strains, locus YPL106C, strain sse1, active compounds read low 1.03 | S. cerevisiae deletion strains, locus YPL240C, strain hsp82, active compounds read low 1.02 | S. cerevisiae deletion strains, locus YPL241C, strain CIN2, active compounds read low 1.01 | S. cerevisiae deletion strains, locus YPL256C, strain CLN2, active compounds read low 0.968 | S. cerevisiae deletion strains, locus YPR119W, strain clb2, active compounds read low 0.979 | S. cerevisiae deletion strains, locus YPR141C, strain kar3, active compounds read low 0.988 | S. cerevisiae deletion strains, locus YPR163C, strain tif3, active compounds read low 0.998 | S. cerevisiae deletion strains, locus YPR167C, strain met16, active compounds read low 0.99 | S. cerevisiae deletion strains, strain wtn01, active compounds read low 0.983 | S. cerevisiae strains, strain wild type, active compounds read low 1.01
